# Records with an inconclusive call do not appear. Where a call stands in place of a potency, no number is given. The source made the active and inactive calls. The call rests on the fitted dose curve; in most records, active means well fitted curve in the direction sought with a large enough effect; inconclusive means small, poorly fitted or top-dose-only effect, or another doubt; inactive means no such curve, though single readings can be large; an effect the other way counts as inactive or inconclusive.
# Columns and labels:
# [1] = target: Aldehyde dehydrogenase, mitochondrial (Homo sapiens) (UniProt P05091); assay: qHTS for Inhibitors of the Aldehyde Dehydrogenase Family (ALDH2) Primary screen (AID 2061308); further: nearly all actives have a fitted effect of over 55% in size
# [2] = target: Retinaldehyde dehydrogenase 3 (Homo sapiens) (UniProt P47895); assay: qHTS for Inhibitors of the Aldehyde Dehydrogenase Family (ALDH1A3) Primary screen (AID 2061315)
Compound,Potency [1],Potency [2]
CN1CCC(N(Cc2cccs2)c2ccccc2)CC1,inactive,inactive
O=[S+]([O-])(c1ccc2c(c1)OCCO2)N1CCN([S+](=O)([O-])c2c(O)cc(F)cc2F)CC1,inactive,inactive
NC(=O)C1CCN(c2nc(-c3ccccc3C(F)(F)F)cs2)CC1,inactive,inactive
CCOc1ccc(CCNC(=O)c2cc3sccc3n2CCN2CCOCC2)cc1OCC,inactive,inactive
Cc1ccccc1C(=O)N1CCc2cc(-n3cc(NC(=O)Cc4ccccc4)cn3)ccc21,inactive,inactive
CCN(CC)CCn1c(-c2ccccc2)nc2c(N3CCOCC3)nc(C)nc21,inactive,inactive
Cc1ccc(-c2ccc(=O)n(CC(=O)NCCc3ccccc3)n2)cn1,inactive,inactive
Clc1ccccc1-c1ccc2ncnc(NCc3ccc4c(c3)OCO4)c2c1,inactive,inactive
O=S(=O)(NC1CCCC(NS(=O)(=O)c2c(F)cccc2F)C1)c1ccc2c(c1)OCCO2 (stereo not given),inactive,inactive
Cc1ccc(CNc2ncnc3ccc(-c4ccoc4C)cc23)o1,inactive,inactive
O=C(NC1CCCc2c1cnn2-c1ccc(F)cc1F)C1CCCCN1 (stereo not given),inactive,inactive
CCCn1c(C)nc2c(N3CCCN(Cc4ccccc4)CC3)nc(C)nc21,inactive,inactive
CCC(=O)NC(c1cccs1)c1cc(Cl)c2cccnc2c1O (stereo not given),inactive,inactive
Fc1cc(Nc2nc(-c3ccncc3)nc3ccccc23)ccc1-c1cccc(C(F)(F)F)c1,inactive,inactive
CC(=O)Nc1sc2c(c1C(=O)O)CCNC2,inactive,inactive
